Holding throughout (experiment): NCI-60 one-dose screen, 48 h (100 = growth as untreated, 0 = no growth, -100 = all killed)
What all share (conditions): 10 µM unless noted

Test [1] has as its system SR leukemia.
Test [2] deals with OVCAR-8 ovarian.
Test [3] has as its system OVCAR-5 ovarian.
Test [4] has as its system OVCAR-4 ovarian.
Test [5] relates to SK-OV-3 ovarian.
Test [6] deals with IGROV1 ovarian.
Test [7] has as its system OVCAR-3 ovarian.
Test [8] concerns HS 578T breast.
Test [9] relates to NCI/ADR-RES ovarian.
Test [10] concerns T-47D breast.
Test [11] deals with BT-549 breast.
In test [12] the test system is MDA-MB-435 melanoma.
Test [13] deals with SW-620 colon.
Test [14] concerns MCF7 breast.
Test [15] has as its system HCT-116 colon.
Test [16] concerns KM12 colon.
The test system of test [17] is HCC-2998 colon.
Test [18] concerns RPMI-8226 leukemia.

Structures are written as SMILES. This is part of a sample that, as a whole, favours compounds with a hit. Of some 83,000 tested, about 20% had one in any assay.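 Single-dose data. Exposure time 48 hours. Values below 10 considered active.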 Unmarked numbers belong to inactive results. The source made the active and inactive calls.

Turning to `O=[N+]([O-])c1c(F)cccc1Nc1cccc(F)c1`, the growth in test [1] was 102%; in test [2], 102%; in test [3] it was 97.3%; in test [4], 95.9%; in [5], 114%; in test [6], 117%. The growth is 109% in [7]; 102% in test [8]; 110% in [9]; 108% in test [10]; 118% in test [11]; 105% in [12]. Besides, the growth in [13] was 108%; in [14], 90.3%; in test [15] it was 99.5%; in test [16] it was 115%.

As for `C=C1C(=O)O[C@H]2[C@H]1CC/C(Cn1cc(Cn3ccc4ccccc43)nn1)=C\CC[C@@]1(C)O[C@@H]21`, the growth in test [1] was -18.4% (active); in test [2] it was 11%; in test [3], 71.5%; in test [4], 45.4%; in [5] it was 101%; in [6], 47.8%. Moreover, the growth was -59.7% (active) in test [7]; 69.4% in [8]; 77.9% in [9]; -17.9% (active) in test [10]; 58.7% in test [11]; 19.9% in [12]. Also, the growth in [13] is -77.1% (active); in [14] it was -73.9% (active); in test [15], -89.5% (active); in [17] it was 69%; in [16], 66.5%.

`C#Cc1nc2ccccc2c(=O)[nH]1`: the growth was 2.53% (active) in test [1]; -31.3% (active) in test [2]; -44.7% (active) in [3]; -74.4% (active) in test [4]; 49.6% in test [5]; -66.2% (active) in [6]. Besides, the growth in [7] is -82.3% (active); in [8] it was -4.79% (active); in test [9], -2.94% (active); in [10], -30.6% (active); in test [12], -58.2% (active); in [13], -63.7% (active). Further, the growth in test [14] was -25% (active); in test [15], -64.2% (active); in test [17] it was -41.1% (active); in [16] it was -65.7% (active).

In the case of `CN(C)CCOc1ccc(-c2nc3ccc(-c4nc5ccc(N6CCN(C)CC6)cc5[nH]4)cc3[nH]2)cc1`, the growth in test [18] is 35.5%; in [2] it was 63.6%; in test [3] it was 83%; in [4], 68%; in [5], 69.5%; in test [6], 90%. For the same molecule, the growth was 94.9% in test [7]; 76.4% in test [8]; 108% in test [9]; 55.3% in test [10]; 74.2% in test [11]; 61.2% in [12]. The growth in [13] was 66.3%; in [14], 35.5%; in test [15] it was 48.3%; in test [17] it was 99%; in test [16], 57.3%.

With `CC(=O)C1=C(O)C=C2Oc3c(C(=O)/C=C/c4cc(C(F)(F)F)cc(C(F)(F)F)c4)c(O)c(C)c(O)c3[C@]2(C)C1=O`, the growth in [1] was -29.3% (active); in test [2], -29.1% (active); in [3], -6.52% (active); in test [4] it was 12.5%; in test [5], -32.9% (active); in test [6] it was -6.87% (active). The growth is -50.5% (active) in [7]; -12.2% (active) in test [8]; -48.2% (active) in [9]; -18.7% (active) in test [10]; -29.6% (active) in test [11]; -33.9% (active) in test [12]. Besides, the growth in test [13] was -10.2% (active); in test [14], -42% (active); in test [15] it was -30% (active); in [17], -87.4% (active); in test [16] it was -46% (active).

Turning to `CCN(CC)CCC(=O)c1ccc(OC)c2ccccc12`, the growth in test [1] was -6.8% (active); in [2] it was 89.6%; in [3], 91.1%; in [4], 98.4%; in test [5], 98.3%; in [6], 91.6%. The growth in test [7] was 109%; in test [8] it was 95.9%; in [9] it was 98.8%; in [10] it was 29.1%; in test [12] it was 102%; in test [13], 93%. The growth is 11.9% in test [14], 88.4% in [15], 90.8% in [17] and 81.8% in test [16].

Consider `CCCCN(CCCC)CCC(C)(O)c1cc2ccccc2c2ccccc12` (stereo unspecified), for which the growth in test [1] is 39.7%; in [2], 92.6%; in test [3], 98.6%; in [4], 109%; in [5], 99.9%; in test [6], 6.06% (active). Besides, the growth is 69% in test [7]; 67.6% in test [9]; 109% in test [10]; 121% in test [11]; 83.9% in [12]; 69.5% in test [13]. Also, the growth in [14] is 96.5%; in test [15] it was 65.6%; in test [17], 80.3%; in [16], 83.8%.

Take `COc1cc(-c2nc3ccccc3s2)ccc1NC(=O)COc1ccc(Cl)cc1`: the growth is 83.6% in [1]; -3.09% (active) in test [2]; 61.8% in test [3]; 6.47% (active) in test [4]; 24.6% in test [6]; 42.4% in [7]. Further, the growth in [8] was 44.7%; in [9], 33.2%; in test [10] it was 23%; in [11], 87.6%; in test [12], 72%; in test [13], 87.6%. Further, the growth in [14] is 40.4%; in test [15], 44.9%; in [17], 85.1%; in test [16], 45.6%.

Regarding `CC/C=C\C[C@H](F)C/C=C1/C(=O)C=C[C@@H]1C/C=C\CCCC(=O)O`, the growth is -13.2% (active) in [1]; 11.2% in test [2]; 86.1% in test [3]; 83.6% in test [4]; 86.4% in [5]; 65.4% in test [6]. In addition, the growth in test [7] was 26.9%; in [8] it was 84%; in test [9], 9.24% (active); in test [10], 71.9%; in [12] it was 21.6%; in test [13] it was 30.9%. Besides, the results for the growth in [14], in test [15] and in test [16] were 22.6%, -15.7% (active) and 22.3%, respectively.
